Rows were chosen to be rich in hits. Some 10% of all compounds tested hit in one or more screens of this group.
Six1-Eya2 inh = qHTS Assay for Inhibitors of the Six1/Eya2 Interaction; AlphaScreen GST-Six1/His-Eya2 binding, biochemical; active compounds read low; activity change, % (test concentration not listed); actives 0.56% (n = 360,000); AID 651725, 2012; in the data active means activity change below about -65%; inconclusive means mostly about -30% to -63%; further: on the % scale 0 is the no-effect control and ±100 the full control effect
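GST-Six1 + His-Eya2 (5X stock: 250/500 nM); Tris pH 8.0, 300 mM NaCl, 0.05% BSA, 0.02% Tween 20; GSH donor/Ni acceptor beads; 1 h 37 °C dark; AlphaScreen readout.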
G9a inh-1 = qHTS Assay for Inhibitors of Histone Lysine Methyltransferase G9a | G9a H3K9 monomethylation, AlphaScreen, 2 h | Potency, µM (highest dose often 102 µM), for the others: at the highest dose activity, negative = inhibition, actives largely listed as inhibitors | actives 8.8% (n = 350,000) | Histone-lysine N-methyltransferase EHMT2 (Homo sapiens), Q96KQ7 | AID 504332, 2011; further: potency means the concentration at half of the fitted maximal effect; on the % scale 0 is the no-effect control and ±100 the full control effect; nearly all actives have a fitted effect of over 75% in size
Target sequence (Q96KQ7 913-1193 limits assumed): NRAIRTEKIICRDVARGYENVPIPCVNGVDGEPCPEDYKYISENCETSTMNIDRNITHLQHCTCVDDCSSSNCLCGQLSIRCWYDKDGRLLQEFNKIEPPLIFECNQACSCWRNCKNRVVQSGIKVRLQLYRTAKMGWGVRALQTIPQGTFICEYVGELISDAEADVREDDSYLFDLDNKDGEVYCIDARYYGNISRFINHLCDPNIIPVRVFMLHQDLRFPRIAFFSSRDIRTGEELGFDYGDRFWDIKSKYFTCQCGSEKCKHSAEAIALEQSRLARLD
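Compounds were preincubated with 20 nM G9a for 15 min, after which biotinylated H3K9 peptide (500 nM) and SAM (20 uM) started a 2 h room-temperature reaction. Monomethylated product was quantified by antibody-based AlphaScreen chemiluminescence.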
HP1b binding inh = HTS for Inhibitors of HP1-beta Chromodomain Interactions with Methylated Histone Tails; Chromobox protein homolog 1 (Homo sapiens), P83916; AlphaScreen HP1-beta / biotin-H3K9me3 peptide binding; Potency, µM (doses to about 114 µM), for inactives: at the highest dose activity change, negative = inhibition, most hits filed as inhibitors; actives 0.56% (n = 390,000); further: potency means the concentration at half of the fitted maximal effect; nearly all actives have a fitted effect of over 70% in size
Target sequence (P83916 whole entry, looked up): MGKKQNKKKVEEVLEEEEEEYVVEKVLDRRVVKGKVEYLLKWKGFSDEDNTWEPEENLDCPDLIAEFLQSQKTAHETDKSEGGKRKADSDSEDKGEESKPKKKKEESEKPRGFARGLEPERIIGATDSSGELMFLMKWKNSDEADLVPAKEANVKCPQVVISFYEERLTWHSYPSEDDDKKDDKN
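HP1-beta protein (50 nM final) preincubated 30 min at room temperature with biotinylated H3(1-18)K9me3 peptide (50 nM) in PBS pH 7.4, 0.01% Tween-20, then compound added for 30 min. AlphaScreen streptavidin donor/nickel chelate acceptor beads (10 ug/mL final), 30 min dark, luminescence read.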
JMJD2A Tudor inh = qHTS Assay for Inhibitors of JMJD2A-Tudor Domain; AlphaScreen JMJD2A-Tudor / H3K4me3 peptide binding; Lysine-specific demethylase 4A (Homo sapiens), O75164; Potency, µM (highest dose often 114 µM), without a hit: top-dose activity change, negative = inhibition, most hits filed as inhibitors; actives 4.4% (n = 390,000); further: potency means the concentration at half of the fitted maximal effect; on the % scale 0 is the no-effect control and ±100 the full control effect; nearly all actives have a fitted effect of over 50% in size
BAZ2B inh = qHTS Assay for Inhibitors of BAZ2B | Bromodomain adjacent to zinc finger domain protein 2B (Homo sapiens), Q9UIF8 | AlphaScreen BAZ2B-H3K14Ac peptide displacement | Potency, µM (highest dose often 114 µM), for inactives: at the highest dose activity change, negative = inhibition, hits mostly inhibitors | actives 4.4% (n = 360,000) | AID 504333, 2011; further: potency means the concentration at half of the fitted maximal effect; on the % scale 0 is the no-effect control and ±100 the full control effect; nearly all actives have a fitted effect of over 60% in size
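Protein-peptide AlphaScreen: BAZ2B 50 nM, b-H3K14Ac 50 nM, 1x PBS pH 7.4 + 0.01% Tween-20. Preincubation 30 min RT; cpd 30 min RT (top 110 uM); beads 20 min RT, light-protected.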
CtBP-E1A blk = qHTS Assay for Inhibitors of the CtBP/E1A Interaction. AlphaScreen GST-E1A/His-CtBP binding, 1536-well; active compounds read low. activity change, % (test concentration not listed). CtBP / adenovirus E1A interaction (AlphaScreen). actives 0.49% (n = 340,000); in the data active means activity change below about -65%; inconclusive means mostly about -30% to -63%; further: on the % scale 0 is the no-effect control and ±100 the full control effect
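Homogeneous bead-based format: GST-tagged E1A captured on glutathione donor beads, His-tagged CtBP on nickel acceptor beads; compounds precede bead addition by 2 h at 37 °C.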
ME-1 growth = qHTS Assay for Compounds Blocking the Interaction Between CBF-beta and RUNX1 for the Treatment of Acute Myeloid Leukemia: ME-1 cellular proliferation; shares compounds with BAZ2B inh; ME-1 cell proliferation, ATP luminescence, 48 h; Potency, µM (doses to about 56.1 µM), inactives show at the highest dose activity change, negative = inhibition, most hits filed as inhibitors; actives 20% (n = 140); AID 504370, 2011
G9a inh-2 = qHTS Assay for Inhibitors of Histone Lysine Methyltransferase G9a: Hit Confirmation. G9a H3K9 monomethylation, AlphaScreen, 2 h. shares compounds with JMJD2A Tudor inh. Potency, µM, usual class: inhibitors. actives 89% (n = 370); further: potency means the concentration at half of the fitted maximal effect; nearly all actives have a fitted effect of over 65% in size
Active calls of the source: *; ? = inconclusive; / = no result shown; ! = a repeat was not active; [ ] = another dose, or the depositor's remark. Unless noted, the call rests on the fitted dose curve; in most records, active means well fitted curve in the direction sought with a large enough effect; inconclusive means small, poorly fitted or top-dose-only effect, or another doubt; inactive means no such curve, though single readings can be large; an effect the other way counts as inactive or inconclusive.

SMILES | Six1-Eya2 inh | G9a inh-1 | HP1b binding inh | JMJD2A Tudor inh | BAZ2B inh | CtBP-E1A blk | G9a inh-2 | others
c1ccc(CNCCc2ccc3c(c2)OCO3)nc1 | -30 | 1.8µM* | 4% | ? | 45µM* | 8 | ?
C=C1CC[C@H](O)C/C1=C/C=C1\CCC[C@]2(C)[C@H]1CC[C@H]2[C@@H](C)CCCC(C)C | / | 21%[21.5 µM] | / | / | / | / | / | ME-1 growth=-2%
O=C1C=CC(=O)c2c(O)cccc21 | / | ? | / | / | / | / | / | ME-1 growth=22µM*
O=[N+]([O-])/C(Cl)=C1\NCCN1Cc1ccc(Cl)nc1 | -1 | 3% | 54% | -6% | -16% | 5 | /
CC(C)NS(=O)(=O)c1ccc(OCC(=O)N2CCN(Cc3ccccc3)CC2)cc1 | 3 | / | 10% | -13% | / | -1 | /
Cc1c(OCC(F)(F)F)ccnc1CS(=O)c1nc2ccccc2[nH]1 (configuration not stated) | 0 | 6.7µM*! | 23% | ? | 35µM* | 7 | 0.5*
CC(C)C[C@H]1C(=O)N2CCCC2[C@]2(O)O[C@](NC(=O)[C@@H]3C=C4c5cccc6[nH]cc(c56)CC4N(C)C3)(C(C)C)C(=O)N12 (some centres not stated) | -5 | 40µM* | -1% | ? | ? | -23 | / | ME-1 growth=?
C=C[C@H]1CN2CC[C@@H]1C[C@H]2[C@@H](O)c1ccnc2ccccc12 | / | 11%[21.5 µM] | / | / | / | / | /
CC(C)[C@H]1C(=O)N2CCC[C@H]2[C@]2(O)O[C@](NC(=O)[C@@H]3C=C4c5cccc6[nH]cc(c56)C[C@H]4N(C)C3)(C(C)C)C(=O)N12 | -3 | 10µM* | 3% | -34% | ? | ? | / | ME-1 growth=-8%[25.6 µM]
CCc1nc(-c2ccc(C)nc2OC)no1 | -9 | ? | 7% | -12% | -7% | 1 | 1.8*
CCOCCCNC(=O)c1c[nH]c2ccc(S(=O)(=O)N(C)c3ccc(Cl)cc3F)cc2c1=O | / | 2%[59 µM] | 49% | -23% | 0% | / | /
C=C(C)[C@H]1O[C@H]2CC[C@@]3(C)[C@@](O)(CC[C@H]4[C@@H]5OC(C)(C)[C@H]6C[C@@H]7C(=C)Cc8c(Cl)cc9[nH]c(c5c9c8[C@@]76O)[C@@]43C)[C@]23O[C@@H]3[C@H]1O | / | 13%[59 µM] | / | / | / | / | /
Cc1ccc2c(c1)[C@@H]1CN(C)CC[C@H]1N2 | / | 3%[12.7 µM] | / | / | / | / | /
COc1ccc(OCC(=O)N2CCN(Cc3ccc(SC)cc3)CC2)cc1 | -21 | 2.2µM* | ? | 2.5µM* | 50µM*! | 1 | 32*
O=c1[nH]c(=O)n([C@H]2C[C@@H](O)[C@@H](CO)O2)cc1C=CBr | / | 40%[59 µM] | / | / | / | / | /
O=C(COc1ccc(Cl)cc1)N1CCN(Cc2ccc([N+](=O)[O-])cc2)CC1 | -9 | 2.5µM* | ? | 11µM* | / | / | 35*
c1csc(CN2CCC3(CCNCC3)CC2)n1 | / | 4%[12.7 µM] | / | / | / | / | /
Cc1ccc(NC(=O)CN2C(=O)CN=C(c3ccccc3)c3cc(Cl)ccc32)cc1 | -4 | ? | -6% | -35% | -24% | -26 | /
CCCCNC(=O)Oc1cc(CCl)on1 | / | ? | / | / | -19% | / | /
c1ccc(C2(N3CCCCC3)CCCCC2)cc1 | -1 | / | 42% | -27% | / | -2 | /
O=C(c1ccc2c(c1)N(Cc1ccccc1)CCS2)N1CCC2(CC1)OCCO2 | -13 | ? | 8% | ? | ? | -7 | /
Cc1ccc(OCC(=O)N2CCN(Cc3cccnc3)CC2)cc1 | 1 | 2.8µM* | ? | 4µM* | / | 6 | 16*
